Several values for one entry are separate records, joined by “and”; a condition that tells them apart may be missing. Identical values can stand only once. Records with an inconclusive call do not appear. Activity calls are given as the source filed them. Unless noted, no rule for the calls is given here.

Test [1] is described as follows: qHTS Assay for Identifying Gametocytocidal Compounds (AID 743244; active = well fitted curve in the direction sought with a large enough effect; an effect the other way counts as inactive or inconclusive;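 also: % is scaled to controls: 0 for no effect and ±100 for the full control effect; actives lower the fluorescent signal which means gametocytes are killed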). The settings on record: P. falciparum 3D7 stage III-V gametocytes, alamarBlue, 72 h; max response: stronger effect = lower value. The method in brief:
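Fluorescence at Ex 525/Em 598 nm, recorded 24 h after alamarBlue addition, reports residual metabolic activity of 3D7 gametocytes (stages III–V) following 72 h compound exposure at 37 °C, 5% CO2.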

Test [2] in a line: qHTS profiling for inhibitors of Plasmodium falciparum (3D7) proliferation (AID 743322).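 Also: infected erythrocytes exposed to compound for 72 h before lysis; 100% = DMSO vehicle wells and 0% = 0.29 µM artemisinin.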 The settings on record: P. falciparum 3D7 proliferation; at 28.7 µM (top of the series) unless noted. The method in brief:
(§1)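 Parasite DNA was quantified by SYBR Green I fluorescence (ex 485, em 535 nm) after overnight lysis in saponin/Triton buffer at room temperature. Cultures at 0.3% parasitemia and 2.5% hematocrit were first exposed to compound for 72 h at 37 C; signals were normalised to artemisinin (0.29 uM) and vehicle wells.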
(In general: In qHTS, concentration-response curves come from the screen itself.)

Test [3] is described as follows: qHTS profiling for inhibitors of Plasmodium falciparum (DD2) proliferation (AID 743323). To be noted: lower = more inhibition; at 28.7 µM (top of the series) unless noted. The method in brief:
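Parasite DNA quantified by SYBR Green fluorescence (ex 485, em 535 nm) after saponin/Triton lysis and overnight dark incubation. Cultures: 0.3% parasitemia, 2.5% hematocrit, 72 h, 37 C; data scaled between DMSO and 0.29 uM artemisinin.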

Test [4] in a line: qHTS profiling for inhibitors of Plasmodium falciparum (HB3) proliferation (AID 743324; active = well fitted curve in the direction sought with a large enough effect; an effect the other way counts as inactive or inconclusive;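 also: 100% = DMSO vehicle wells and 0% = artemisinin-treated control wells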). To be noted: Plasmodium falciparum HB3 blood-stage proliferation; at 28.7 µM (top of the series) unless noted. The method in brief: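 SYBR Green fluorescence (485 ex/535 em) of lysed cultures, incubated overnight at room temperature in the dark, quantifies parasite DNA. Infected erythrocytes at 0.3% parasitemia and 2.5% hematocrit were exposed 72 h; values normalized to DMSO and 0.29 uM artemisinin controls.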

Test [5] in a line: qHTS profiling of the MIPE4 collection as inhibitors of Plasmodium falciparum (3D7) proliferation (AID 743344).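 Also: scaled between DMSO vehicle wells and 0.29 µM artemisinin as full inhibition.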 The settings on record: P. falciparum 3D7 in erythrocytes, SYBR Green DNA fluorescence, 72 h; at 28.5 µM (top of the series) unless noted. The gist of the method: as §1
Test [6] in a line: qHTS profiling of the MIPE4 collection as inhibitors of Plasmodium falciparum (DD2) proliferation (AID 743345). To be noted: P. falciparum Dd2 in erythrocytes, SYBR Green DNA, 72 h; at 28.5 µM (top of the series) unless noted. The gist of the method: as §1
Test [7] in a line: qHTS profiling of the MIPE4 collection as inhibitors of Plasmodium falciparum (DD2) proliferation (Rep 2) (AID 743346). To be noted: P. falciparum Dd2 in erythrocytes, SYBR Green DNA, 72 h; at 28.5 µM (top of the series) unless noted. The gist of the method: as §1
Test [8] in a line: qHTS profiling of the MIPE4 collection as inhibitors of Plasmodium falciparum (HB3) proliferation (AID 743347).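 Also: plate controls were DMSO vehicle wells for no effect and artemisinin wells for full effect.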 To be noted: P. falciparum HB3 in erythrocytes, SYBR Green DNA, 72 h; at 28.5 µM (top of the series) unless noted. The method in brief:
as §1

As for `C[C@@H]1CN(Cc2ccc(F)cc2)[C@@H](C)CN1C(=O)c1cc2c(C(=O)C(=O)N(C)C)cn(C)c2cc1Cl`, the max response in test [1] is 12.3% (inactive). Further, the remaining parasite growth % (stronger effect = lower value) in test [2] was 69.2%. Besides, the activity, percent of control in test [3] stood at 79.8%. Moreover, in test [4], the remaining proliferation (% of control), lower = more inhibition was determined as 52.3%. In test [5], this compound came in with a parasite growth, % of DMSO control of 49.5%. The parasite growth remaining, % of DMSO control (lower = more inhibition) in test [6] was 83.2%. In addition, the parasite growth, % of control (lower = inhibition) in test [7] was 48.6%. Besides, the growth, % of control in test [8] worked out at 47.5%.
Take `CCOc1ccc(Cc2cc([C@@H]3O[C@H](CO)[C@@H](O)[C@H](O)[C@@H]3O)ccc2Cl)cc1`: the max response in test [1] is 10.7% (inactive). Besides, the remaining parasite growth % (stronger effect = lower value) in test [2] is 46.7%. In addition, the activity, percent of control in test [3] turned out to be 101%. Moreover, the parasite growth, % of DMSO control in test [5] is 136%. Moreover, in test [6], the parasite growth remaining, % of DMSO control (lower = more inhibition) came to 104%. Moreover, the parasite growth, % of control (lower = inhibition) in test [7] stood at 103%. This compound came in with a growth, % of control in test [8] of 505%.
Turning to `O=S(=O)(N=Cc1c(O)ccc2ccccc12)c1cccs1`, the max response in test [1] was -5.04% (inactive). Also, in test [2], the remaining parasite growth % (stronger effect = lower value) worked out at 85.7%. For the same compound, the activity, percent of control in test [3] worked out at 92.2%. In test [4], the remaining proliferation (% of control), lower = more inhibition is 82.6%. Moreover, the parasite growth, % of DMSO control in test [5] turned out to be 75.2%. The parasite growth remaining, % of DMSO control (lower = more inhibition) in test [6] turned out to be 91.9%. In addition, in test [7], the parasite growth, % of control (lower = inhibition) came to 63.3%. Further, in test [8], the growth, % of control is 63.2%.
In the case of `Fc1ccc(Cl)cc1-c1nc(Nc2ccncc2)c2nccnc2n1`, in test [1], the max response was -14.2% (inactive). Besides, the remaining parasite growth % (stronger effect = lower value) in test [2] was 5.45%. In addition, the activity, percent of control in test [3] amounted to 25.3%. The remaining proliferation (% of control), lower = more inhibition in test [4] is 13.2%. The parasite growth, % of DMSO control in test [5] is 22.1%. Moreover, in test [6], the parasite growth remaining, % of DMSO control (lower = more inhibition) turned out to be 37%. Further, the parasite growth, % of control (lower = inhibition) in test [7] was determined as 30.8%. In test [8], the growth, % of control stood at 8.98%.
In the case of `COCCNCCCn1c(C(=O)CF)c(-c2ccc(C)cc2)c2c(N)ncnc21`, the max response in test [1] was -16.2% (inactive). In test [2], the remaining parasite growth % (stronger effect = lower value) amounted to 72.8%. For the same compound, in test [3], the activity, percent of control was 77.9%. Besides, in test [5], the parasite growth, % of DMSO control was 39%. Further, the parasite growth remaining, % of DMSO control (lower = more inhibition) in test [6] was determined as 85.3%. In test [7], the parasite growth, % of control (lower = inhibition) came to 36.5%. For the same compound, the growth, % of control in test [8] stood at 32.4%.
In the case of `CCCS(=O)(=O)Nc1ccc(F)c(C(=O)c2c[nH]c3ncc(Cl)cc23)c1F`, the max response in test [1] is 35.4% (inactive). For the same compound, in test [2], the remaining parasite growth % (stronger effect = lower value) is 90.9%. For the same compound, the activity, percent of control in test [3] is 83.1%. For the same compound, the parasite growth, % of DMSO control in test [5] turned out to be 51.6%. In addition, the parasite growth remaining, % of DMSO control (lower = more inhibition) in test [6] was 77.2%. In test [7], the parasite growth, % of control (lower = inhibition) was 80.8%. Besides, the growth, % of control in test [8] was 71.8%.
Turning to `O=C1CCCC2=C1C(c1[nH]ncc1Cl)N=C(Nc1nc3ccccc3o1)N2` (stereo unspecified), in test [1], the max response is 6.89% (inactive). In addition, in test [2], the remaining parasite growth % (stronger effect = lower value) turned out to be 115%. Moreover, the activity, percent of control in test [3] is 105%. The remaining proliferation (% of control), lower = more inhibition in test [4] came out at 114%. This compound also came in with a parasite growth, % of DMSO control in test [5] of 20.6%. In test [6], the parasite growth remaining, % of DMSO control (lower = more inhibition) stood at 10.9%. Also, the parasite growth, % of control (lower = inhibition) in test [7] was found to be 8.08%. Further, the growth, % of control in test [8] came to 55.2%.
Take `C#Cc1cccc(Nc2ncnc3cc(OCCOC)c(OCCOC)cc23)c1`: in test [1], the max response was 10.7% (inactive) and -0.582% (inactive). The remaining parasite growth % (stronger effect = lower value) in test [2] worked out at 12.2%. Moreover, the activity, percent of control in test [3] is 27.9%. Besides, the remaining proliferation (% of control), lower = more inhibition in test [4] is 6.23%. Besides, the parasite growth, % of DMSO control in test [5] stood at 24.3%. Besides, in test [6], the parasite growth remaining, % of DMSO control (lower = more inhibition) was found to be 50.4%. For the same compound, in test [7], the parasite growth, % of control (lower = inhibition) came to 43.1%. The growth, % of control in test [8] is 4.75%.
As for `Cc1csc(NC(=O)c2sc3nc4c(c(C(F)(F)F)c3c2N)CCC4)n1`, in test [1], the max response is 13.6% (inactive). Further, the remaining parasite growth % (stronger effect = lower value) in test [2] came to 100%. For the same compound, the activity, percent of control in test [3] came to 101%. This compound registered a parasite growth, % of DMSO control in test [5] of 44.6%. Besides, the parasite growth remaining, % of DMSO control (lower = more inhibition) in test [6] was 90.9%. Moreover, the parasite growth, % of control (lower = inhibition) in test [7] amounted to 62.4%. The compound also registered a growth, % of control in test [8] of 78.3%.
For the compound `Cc1n[nH]c(C)c1Cc1sc2c(c1C(=O)N1C[C@H](O)CO1)c(=O)n(C)c(=O)n2CC(C)C`, in test [1], the max response is 4.91% (inactive). The remaining parasite growth % (stronger effect = lower value) in test [2] was 111%. Besides, the activity, percent of control in test [3] amounted to 99.9%. Further, in test [4], the remaining proliferation (% of control), lower = more inhibition was 81.9%. The compound also came in with a parasite growth, % of DMSO control in test [5] of 161%. For the same compound, the parasite growth remaining, % of DMSO control (lower = more inhibition) in test [6] was 107%. Besides, the parasite growth, % of control (lower = inhibition) in test [7] was found to be 86.3%. In test [8], this compound gave a growth, % of control of 145%.

The values above are taken from PubChem BioAssay (NCATS).
